Shown are actives, neighbours in structure and some others; about 0.9% of the full set was active somewhere.
PPARg SRC2 recr – PPARgamma-driven SRC-2 recruitment agonism; actives 0.34% (n = 200,000); PPARgamma LBD-SRC-2 recruitment, biochemical; activation, % at 8 µM; P37231; in the data active = activation above about 22%
Target sequence (P37231 whole entry, looked up, the tested form may be a part): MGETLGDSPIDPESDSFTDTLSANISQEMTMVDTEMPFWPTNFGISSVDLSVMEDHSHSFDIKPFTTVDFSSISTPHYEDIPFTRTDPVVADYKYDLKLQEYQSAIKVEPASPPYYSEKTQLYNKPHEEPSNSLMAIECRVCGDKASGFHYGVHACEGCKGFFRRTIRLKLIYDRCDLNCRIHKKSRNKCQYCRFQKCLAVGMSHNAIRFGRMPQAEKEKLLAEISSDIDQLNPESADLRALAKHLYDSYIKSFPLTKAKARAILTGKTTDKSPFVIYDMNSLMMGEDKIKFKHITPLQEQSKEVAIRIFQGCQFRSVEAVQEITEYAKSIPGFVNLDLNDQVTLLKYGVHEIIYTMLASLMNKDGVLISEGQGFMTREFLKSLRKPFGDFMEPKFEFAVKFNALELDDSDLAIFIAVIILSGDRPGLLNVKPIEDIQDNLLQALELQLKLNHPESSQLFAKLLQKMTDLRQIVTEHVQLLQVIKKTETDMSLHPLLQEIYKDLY
TR-FRET SRC-2 ct – flags TR-FRET format artefacts in PPARgamma SRC-2 recruitment agonist screen; TR-FRET ratio at 8 µM; actives 0.4% (n = 200,000); TR-FRET artefact counter-screen; stronger effect = higher value
SRC3 TRFRET art – TR-FRET artefact, counter-screen to PPARgamma/SRC-3 agonist assay | PPARgamma/SRC-3 format; stronger effect = higher value | TR-FRET ratio at 8 µM | actives 0.39% (n = 99,000) | AID 1048
PPARg SRC-3 ag – PPARgamma-driven SRC-3 recruitment agonism; actives 0.26% (n = 200,000); biochemical PPARgamma/SRC-3 coactivator recruitment assay; activation, % at 8 µM; in the data active = activation above about 23%
SRC1 TRFRET art – counter-screen for PPARgamma SRC-1 recruitment agonists: TR-FRET artefact. TR-FRET detection artefact counter-screen, emission ratio; stronger effect = higher value. TR-FRET ratio at 8 µM. actives 0.34% (n = 99,000). AID 1051; in the data active = TR-FRET ratio above about 2300
PPARg SRC1 recr – promotes SRC-1 coactivator recruitment by human PPARgamma; P37231; PPARgamma-SRC-1 coactivator recruitment biochemical assay; activation, % at 8 µM; actives 0.41% (n = 200,000); in the data active = activation above about 19%
Each line names hits and unclear results; the compound was inactive in the other large screens. Cut-off read from the data, not from the text of the source, unless noted: active = TR-FRET ratio above about 2000; inactive = the rest.

O=C(COC(=O)c1ccc(-c2nnc(-c3ccccc3)o2)cc1)c1ccccc1	TR-FRET SRC-2 ct 2098
COc1ccc(C(=O)NC(=S)Nc2ccc(N3CCOCC3)c(Cl)c2)cc1[N+](=O)[O-]	none
Cc1ccc2nc(-c3ccc(NC(=O)CCS(=O)(=O)c4ccccc4)cc3)sc2c1	SRC3 TRFRET art 2301
FC(F)(F)c1cccc(NC(=S)NCc2ccc(Cl)cc2)c1	SRC3 TRFRET art 2072
Cn1c(=O)c(C(=O)NC2CCCCCCC2)c(O)c2ccccc21	SRC1 TRFRET art 3217, PPARg SRC1 recr 50
C=CCn1c(SCc2ccc(C(=O)OC)cc2)nnc1-c1sc(N)nc1C	TR-FRET SRC-2 ct 1972
COc1cc(NC(=O)c2ccc(Cl)cc2Cl)ccc1-c1cc2ccccc2oc1=O	TR-FRET SRC-2 ct 2335 (no result: SRC3 TRFRET art, SRC1 TRFRET art)
NCCCC[C@H](NC(=O)C1CCNCC1)c1nnc(CN)o1	none
O=C(COC(=O)c1ccccc1C(=O)c1ccccc1)NCCc1ccccc1	PPARg SRC1 recr 21
O=C1NCCN(Cc2ccc(Cl)c(F)c2)C1CC(=O)N1CCCCO1 (stereo not drawn)	none
CCn1nnc(-c2ccc(N)cc2)n1	none
CCc1ccc(N2CSC3=C(C#N)C(c4cccs4)CC(=O)N3C2)cc1 (stereo not drawn)	PPARg SRC2 recr 35.5, TR-FRET SRC-2 ct 2462
O=S(=O)(c1ccc(NC(=S)N2CCN(c3ccc(O)cc3)CC2)cc1)N1CCOCC1	none
O=c1[nH]n(-c2ccccn2)c(=O)c2ccccc12	none (no result: SRC3 TRFRET art, SRC1 TRFRET art)
Cc1ccc[n+](C2C(c3ccc([N+](=O)[O-])cc3)C(C#N)=C([S-])NC2(O)C2CC2)c1 (stereo not drawn)	none
CC(C)N(C(=O)Cn1cc(SCC(N)=O)c2ccccc21)C(C)C	none
O=C(Nc1cc(S(=O)(=O)N2CCOCC2)ccc1N1CCCC1)c1ccc2c(c1)S(=O)(=O)c1ccccc1C2=O	TR-FRET SRC-2 ct 1978
CN(C)S(=O)(=O)c1ccc(NC(=O)c2cc(-c3cccs3)nc3ccccc23)cc1	TR-FRET SRC-2 ct 2669, SRC3 TRFRET art 3343, SRC1 TRFRET art 3250
CCOCCCn1c(SCC(=O)NCc2ccc3c(c2)OCO3)nc2ccccc2c1=O	none
COc1cccc(N/C(N)=N/c2nc(CSc3ccccn3)cc(=O)[nH]2)c1	none
Cc1ccc(NC(=O)CN2C(=O)N/C(=C/c3cc(C)n(-c4ccc(C(=O)O)cc4)c3C)C2=O)cc1	none
CCc1nc(SCC(=O)Nc2ccc3c(c2)OCCO3)c2oc3ccccc3c2n1	PPARg SRC1 recr 67 (no result: SRC3 TRFRET art, SRC1 TRFRET art)
CCN(CC)c1nc(-c2ccccn2)nc(-c2ccccc2)c1C#N	none
O=C(c1cc(-c2ccccn2)nc2c(Cl)cccc12)N1CCN(S(=O)(=O)c2ccccc2)CC1	TR-FRET SRC-2 ct 2813, SRC3 TRFRET art 3978
COc1ccc(C2(C)NC(=O)N(CC(=O)Nc3ccc(-c4nc5ccc(C)cc5s4)cc3)C2=O)cc1 (stereo not drawn)	SRC3 TRFRET art 2403, SRC1 TRFRET art 2469
Cc1ccc(C)c(N2CCN(C(=O)CCCn3c(=S)[nH]c4cc5c(cc4c3=O)OCO5)CC2)c1	TR-FRET SRC-2 ct 2000 (no result: SRC3 TRFRET art, SRC1 TRFRET art)
COc1cc(C2SC(C)C(=O)N2CCc2ccccc2)cc(OC)c1OC (stereo not drawn)	none
O=C(CCl)Nc1cc2[nH]c(=O)[nH]c2cc1Br	none
N#CC1=C(N)OC2=C(CCC/C2=C/c2ccoc2)C1c1ccoc1 (stereo not drawn)	PPARg SRC-3 ag 31 (no result: SRC3 TRFRET art, SRC1 TRFRET art)
Cc1ccc(NCCNc2ccc(C)cc2)cc1	none (no result: SRC3 TRFRET art, SRC1 TRFRET art)
COc1cccc(C(=O)N(c2ccccc2)C2C=CS(=O)(=O)C2)c1 (stereo not drawn)	none
CS(=O)(=O)c1nc(-c2ccccc2)cc(-c2ccccc2)c1C#N	none (no result: SRC3 TRFRET art, SRC1 TRFRET art)
Clc1ccc(-c2cn3cc(Br)ccc3n2)cc1Cl	TR-FRET SRC-2 ct 2032
CC(NC(=O)COC(=O)c1cn(-c2ccccc2)nc1-c1cccs1)c1ccccc1 (stereo not drawn)	TR-FRET SRC-2 ct 2073 (no result: SRC3 TRFRET art, SRC1 TRFRET art)
COc1ccccc1N1CCN(CC(=O)Nc2ccc(-n3cnnn3)cc2)CC1	none
COc1ccc2c(C)cc(SCC(=O)c3ccc4c(c3)OCO4)nc2c1	TR-FRET SRC-2 ct 3035 (no result: SRC3 TRFRET art, SRC1 TRFRET art)
O=C(CCCn1c(=S)[nH]c2cc3c(cc2c1=O)OCO3)N1CCN(c2ccccc2F)CC1	none (no result: SRC3 TRFRET art, SRC1 TRFRET art)
Cc1ccc(-n2c(-c3nn(C)cc3Cl)n[nH]c2=S)cc1	none
COc1ccc(-n2nc(C(=O)NCC(=O)Nc3ccccn3)c3ccccc3c2=O)cc1Cl	PPARg SRC1 recr 23.4 (no result: SRC3 TRFRET art, SRC1 TRFRET art)
CCOC(=O)C1CCCN(S(=O)(=O)c2cc(Br)cc3c2N(C(=O)C2CC2)CC3)C1 (stereo not drawn)	PPARg SRC1 recr 25.5
COc1ccccc1NC(=O)CSc1nc2nc(C)cc(C)c2c(=O)[nH]1	PPARg SRC2 recr 22 (no result: SRC3 TRFRET art, SRC1 TRFRET art)
NS(=O)(=O)c1ccc(NC(=S)NCc2ccc(Cl)cc2)cc1	PPARg SRC-3 ag 30.4 (no result: SRC3 TRFRET art, SRC1 TRFRET art)
COc1cccc(C(=O)C2=NN(C(C)=O)CC2c2ccco2)c1 (stereo not drawn)	none
CC(C)C(C)(C#N)NC(=O)CSc1nc2scc(-c3ccc(F)cc3)c2c(=O)n1Cc1ccccc1 (stereo not drawn)	TR-FRET SRC-2 ct 2522, SRC3 TRFRET art 2793, SRC1 TRFRET art 2769
COc1cccc(-c2ccc(C#N)c(SCC(=O)NCCc3cccc(Cl)c3)n2)c1	TR-FRET SRC-2 ct 1982 (no result: SRC3 TRFRET art, SRC1 TRFRET art)
COc1cccc(-c2cc3nc(-c4ccccc4)cc(N4CCC5(CC4)OCCO5)n3n2)c1	TR-FRET SRC-2 ct 2317 (no result: SRC3 TRFRET art, SRC1 TRFRET art)
CCCSc1nc(C)nc2c1c(=O)n(C)c(=O)n2C	PPARg SRC1 recr 23.6 (no result: SRC3 TRFRET art, SRC1 TRFRET art)
CCC(=O)NC(Nc1sc2c(c1C(=O)OC)CCCC2)(C(F)(F)F)C(F)(F)F	none (no result: SRC3 TRFRET art, SRC1 TRFRET art)
O=C(c1cc(-c2cccs2)nc2ccccc12)N1CCN(S(=O)(=O)c2cccc(F)c2)CC1	TR-FRET SRC-2 ct 2309 (no result: SRC3 TRFRET art, SRC1 TRFRET art)
O=c1cc(O)c2sc3nc(-c4cccnc4)cc(C(F)(F)F)c3c2[nH]1	none
CCC(Nc1ccc(OC)cc1)C(=O)N/N=C/c1ccc([N+](=O)[O-])cc1 (stereo not drawn)	none
Cn1nc(-c2ccccc2)c(C(=O)Nc2ccc(C(F)(F)F)cc2)c1Cl	PPARg SRC-3 ag 32 (no result: SRC3 TRFRET art, SRC1 TRFRET art)
COc1cccc(-c2nnc3sc(-c4ccccc4)nn23)c1	none
Cc1ccccc1OCC(=O)Nc1sc(C(=O)Nc2cccc(C)c2C)c(C)c1C#N	PPARg SRC1 recr 24 (no result: SRC3 TRFRET art, SRC1 TRFRET art)
O=C(COC(=O)c1ccccc1NC(=O)c1ccco1)NC1CC1	TR-FRET SRC-2 ct 2060
Cc1ccc(-n2c(C)cc(C(=O)COc3c(CO)cc(F)cc3CO)c2C)cc1C	PPARg SRC2 recr 22
Cn1ncc([N+](=O)[O-])c1C(=O)N/N=C/c1ccc(F)cc1	PPARg SRC1 recr 21
CCOCCCNC(=O)c1c[nH]c2c(CC)cccc2c1=O	none
CCN(CC)c1ccc(/C=N/NC(=O)c2c(Cl)cnn2C)c(O)c1	none
CSc1nc2ccc3nc(NC(=O)c4ccc(Cl)s4)sc3c2s1	none (no result: SRC3 TRFRET art, SRC1 TRFRET art)
CCNc1ccc2noc3c2c1C(=O)c1ccccc1-3	none (no result: SRC3 TRFRET art, SRC1 TRFRET art)
CCCN(CCC)CCCNC(=O)c1cc2c(=O)[nH]c3ccccc3c2n1C	none
CN(C(=O)COC(=O)c1nc(Cl)c(Cl)c(Cl)c1Cl)C1CCS(=O)(=O)C1 (stereo not drawn)	none
COc1ccc(N2CCC(CNC(=O)Nc3ccccc3)C2)cc1 (stereo not drawn)	PPARg SRC2 recr 23.6 (no result: SRC3 TRFRET art, SRC1 TRFRET art)
COC(=O)c1ccc(C2/C(=C(\O)c3cccc(OC)c3)C(=O)C(=O)N2CCCN(C)C)cc1 (stereo not drawn)	none

High-throughput results from PubChem BioAssay.
